The results in this text go back to the supplement of paper PMC9262897, “Low-cost anti-mycobacterial drug discovery using engineered E. coli” (Nature Communications, 2022).

Holding throughout (assay): growth (OD600 after 10 h); higher = more growth (less inhibition)
Assay [1] deals with E. coli TESEC Alr+ wild-type control. As to conditions: compound 0.1 mM; raw OD600 reference: median of DMSO wells 0.241, cell-free background 0.041. As to the method:
(§1)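 TESEC Mtb Alr E. coli, or the Alr+ wild-type control, in 384-well plates with Prestwick library compounds at 0.1 mM and 1% DMSO, across arabinose induction levels of 1E3 to 1E7 nM. Growth is read as OD600 after 10 h at 37 °C in triplicate biological replicates.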

For assay [2], the system named is E. coli TESEC Mtb Alr. As to conditions: compound 0.1 mM. As to the method:
as §1

For assay [3], the system named is E. coli TESEC Mtb Asd. The settings on record: compound 0.1 mM. On the procedure: (§2)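 TESEC E. coli strains in which the native enzyme is deleted and replaced by arabinose-inducible Mtb Asd, DapB, CysH or TrpD, each grown in its selective medium. Strains were screened against the Prestwick library at 0.1 mM and 1% DMSO in 384-well format at low and high arabinose induction. Growth is read as OD600 after 10 h in triplicate.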

The subject of assay [4] is E. coli TESEC Mtb DapB. As to conditions: compound 0.1 mM. On the procedure:
as §2

The test system of assay [5] is E. coli TESEC Alr+ wild-type control. As to conditions: compound 0.1 mM; raw OD600 reference: median of DMSO wells 0.49, cell-free background 0.052. As to the method: (§3)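 TESEC Mtb Alr E. coli (ΔaraC ΔtolC ΔentC Δalr ΔdadX, arabinose-inducible Mtb Alr) or the Alr+ wild-type control strain, grown in defined M9-fructose medium without D-alanine in 96-well plates with Prestwick library compounds at 0.1 mM and 1% DMSO. Low Alr induction is 0.1 µM arabinose and high induction is 10 mM arabinose.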

In assay [6] the test system is E. coli TESEC Mtb Alr. As to conditions: compound 0.1 mM. As to the method: as §3
The source holds these as a separate data set.

Setting [7] is: arabinose 1000 nM, raw OD600 reference: median of DMSO wells 0.294, cell-free background 0.041.
[8] abbreviates: arabinose 10000 nM, raw OD600 reference: median of DMSO wells 0.264, cell-free background 0.041.
Where [9] appears, read: arabinose 100000 nM, raw OD600 reference: median of DMSO wells 0.201, cell-free background 0.041.
Setting [10] is: arabinose 1000000 nM, raw OD600 reference: median of DMSO wells 0.193, cell-free background 0.041.
The mark [11] stands for this setting: arabinose 10000000 nM, raw OD600 reference: median of DMSO wells 0.146, cell-free background 0.041.
[12] abbreviates: arabinose induction (level): High, raw OD600 reference: median of DMSO wells 0.331, cell-free background 0.041.
Where [13] appears, read: arabinose induction (level): Low, raw OD600 reference: median of DMSO wells 0.417, cell-free background 0.041.
Setting [14] is: arabinose induction (level): High, raw OD600 reference: median of DMSO wells […], cell-free background 0.041.
Setting [15] is: arabinose induction (level): Low, raw OD600 reference: median of DMSO wells 0.227, cell-free background 0.041.
Setting [16] is: arabinose 100 nM, raw OD600 reference: median of DMSO wells 0.413, cell-free background 0.052.
The mark [17] stands for this setting: arabinose 10000000 nM, raw OD600 reference: median of DMSO wells […], cell-free background 0.052.

Where a name gives a salt, the structure may show the parent alone. ± gives the standard deviation of the averaged measurements.

In the case of `CC(=O)SCC(Cc1ccccc1)C(=O)NCC(=O)OCc1ccccc1` (configuration not stated) [Racecadotril], the growth was found to be 0.183 ± 0.0055 in assay [1]; 0.26 ± 0.016 in assay [2] (setting [7]); 0.241 ± 0.011 in assay [2] (setting [8]); 0.23 ± 0.022 in assay [2] (setting [9]); 0.132 ± 0.0014 in assay [2] (setting [10]); 0.189 ± 0.0054 in assay [2] (setting [11]). The growth in assay [3] (setting [12]) turned out to be 0.28 ± 0.053; in assay [3] (setting [13]), 0.215 ± 0.013; in assay [4] (setting [14]) it was 0.172 ± 0.012; in assay [4] (setting [15]), 0.24 ± 0.023; in assay [5], 0.502 ± 0.028; in assay [6] (setting [16]) it was 0.398 ± 0.0054. Further, the growth in assay [6] (setting [17]) is 0.298 ± 0.0095.

Consider `CC(C)(C)NCC(O)COc1cccc2c1CCC(=O)N2` (configuration not stated) [Carteolol hydrochloride], for which the growth in assay [1] was determined as 0.236 ± 0.0081; in assay [2] (setting [7]), 0.285 ± 0.02; in assay [2] (setting [8]) it was 0.2521 ± 0.002; in assay [2] (setting [9]), 0.197 ± 0.043; in assay [2] (setting [10]), 0.181 ± 0.0071; in assay [2] (setting [11]), 0.143 ± 0.0038. Further, the growth in assay [3] (setting [12]) was determined as 0.222 ± 0.024; in assay [3] (setting [13]) it was 0.349 ± 0.1; in assay [4] (setting [14]), 0.187 ± 0.0085; in assay [4] (setting [15]), 0.217 ± 0.022; in assay [5] it was 0.649 ± 0.043; in assay [6] (setting [16]) it was 0.405 ± 0.009. Besides, the growth in assay [6] (setting [17]) stood at 0.334 ± 0.0046.

Take `CN[C@@H]1[C@H](O[C@H]2[C@H](O[C@H]3[C@H](O)[C@@H](O)[C@H](NC(=N)N)[C@@H](O)[C@@H]3NC(=N)N)O[C@@H](C)[C@]2(O)CO)O[C@@H](CO)[C@H](O)[C@H]1O` [Dihydrostreptomycin sulfate]: the growth in assay [1] was found to be 0.041 ± 0.0011; in assay [2] (setting [7]), 0.0419 ± 0.0011; in assay [2] (setting [8]), 0.03877 ± 0.00012; in assay [2] (setting [9]), 0.0454 ± 0.0053; in assay [2] (setting [10]) it was 0.0395 ± 0.0004; in assay [2] (setting [11]) it was 0.0485 ± 0.0005. Further, the growth was found to be 0.0488 ± 0.00072 in assay [3] (setting [12]); 0.0499 ± 0.0017 in assay [3] (setting [13]); 0.0489 ± 0.00049 in assay [4] (setting [14]); 0.0483 ± 0.00061 in assay [4] (setting [15]); 0.0605 ± 0.0073 in assay [5]; 0.0553 ± 0.0036 in assay [6] (setting [16]). The compound also came in with a growth in assay [6] (setting [17]) of 0.0534 ± 0.00091.

Consider `CC1CCc2c(N3CCC(O)CC3)c(F)cc3c(=O)c(C(=O)O)cn1c23` (configuration not stated) [Nadifloxacin], for which the growth in assay [1] came to 0.04253 ± 5.8e-05; in assay [2] (setting [7]), 0.04043 ± 0.00023; in assay [2] (setting [8]), 0.0418 ± 0.0029; in assay [2] (setting [9]), 0.0437 ± 0.005; in assay [2] (setting [10]), 0.03983 ± 0.00031; in assay [2] (setting [11]) it was 0.04117 ± 0.00023. For the same compound, the growth in assay [3] (setting [12]) is 0.0522 ± 0.007; in assay [3] (setting [13]), 0.0485 ± 0.0008; in assay [4] (setting [14]) it was 0.0495 ± 0.00066; in assay [4] (setting [15]), 0.0498 ± 0.0021; in assay [5], 0.0538 ± 0.0013; in assay [6] (setting [16]) it was 0.0535 ± 0.00072. In assay [6] (setting [17]), this compound came in with a growth of 0.05197 ± 5.8e-05.
